Compound activity (PubChem BioAssay)
Hits are enriched below; roughly 0.86% of the tested compounds scored in any of these assays.
CDC25B CDK2 inh: primary biochemical HTRF screen for blockers of M-phase inducer phosphatase 2 binding to CDK2/cyclin A. P30305+P24941. z-score (concentration not given with the values). HTRF CDC25B-CDK2/CyclinA binding, anti-His/anti-Flag; hits give high values. 0.72% of 94,000 active. AID 1259370, 2018; in the data active = z-score above about 3.2
HIV TAR-Tat: TAR RNA-Tat peptide displacers, HIV-1, primary screen, biochemical, FRET, FAM/TAMRA-labeled Tat | HIV-1 TAR RNA, Tat peptide displacement FRET; hits give high values | z-score (concentration not given with the values) | 0.6% of 100,000 active; active = z-score of 3 or more in at least 2 runs
Starred values were filed as active, the others as inactive; x = not tested or not shown; + = active, no number.

SMILES	CDC25B CDK2 inh	HIV TAR-Tat
CCOC(=O)c1sc(=S)n(-c2ccc(F)c(F)c2)c1N	x	17*
N#CC1=C2SCN(c3ccccc3)CN2C(=O)CC1c1cccs1 (stereo not given)	17*	-0.09
O=C(NCCCN1CCCC1)c1cnc(N2CCOCC2)nc1	x	1.3
O=C(O)c1ccc2nc3c(nc2c1)-c1cccc2cccc-3c12	-2.6	5.9*
COCCNc1cc(N2CCN(c3ccc(OC)cc3)CC2)c2noc3c2c1C(=O)c1ccccc1-3	-1.3	0.91
COc1cc(C2CC(=O)N3CN(c4ccc(Cl)cc4)CSC3=C2C#N)ccc1O (stereo not given)	4.2*	25*
C=CCNC(=S)Nc1ccc2nc3c4ccccc4c4ccccc4c3nc2c1	4.7*	x
CC(CC(=O)NCc1cccs1)CC1=NS(=O)(=O)c2ccccc2N1 (stereo not given)	x	2
O=C1NC(=O)/C(=C/c2ccc(-c3ccc(F)cc3O)o2)S1	0.33	x
O=C(CN1C(=O)CSc2ncccc21)NCCC1=CCCCC1	-0.17	-0.41
COc1ccccc1N1CSC2=C(C#N)C(c3ccccc3)CC(=O)N2C1 (stereo not given)	4.9*	-2.2
CCOC(=O)c1ccc(N2CSC3=C(C#N)C(c4ccc(SC)cc4)CC(=O)N3C2)cc1 (stereo not given)	5.1*	-2.3
Cc1ccc(NS(=O)(=O)c2cc3[nH]c4c(c3cc2C)C(=O)CCC4)cc1	x	-0.82
COc1ccc(Nc2ncccc2N)cc1	13*	-1.7
CC1=C(c2ccc(Cl)cc2)S(=O)(=O)NC1=NCc1ccccc1Cl	-16	0.72
O=C(Cn1cnc(S(=O)(=O)N2CCCC2)c1)N1CCN(c2ccc(F)cc2)CC1	x	1.3
CC1CCCCN1CCN1C(=O)c2cc3ccccc3n2CC1(C)C(=O)NC1CCCCC1 (stereo not given)	x	18*
Cc1sc2ncn(CC(=O)N3CCCCC3C)c(=O)c2c1S(=O)(=O)N1CCN(C)CC1 (stereo not given)	17*	x
CC(C)CCNC(=O)c1ccc2c(=O)[nH]c3c(C(=O)NC(C)C)sc(=S)n3c2c1	x	2.2
COC(=O)c1sccc1NC(=O)COCc1cc(-c2cccs2)on1	x	0.14
O=C1c2cccc(O)c2C(=O)c2c(O)cc(CO)cc21	x	6.2*
Cc1c(C(=O)N2CCOCC2)oc2ccc3c(c12)C(O)CC1(CCCCC1)O3 (stereo not given)	x	1.4
Cc1c(C(=O)CC#N)sc2ccc(Cl)cc12	-0.26	x
CCc1cc2c3c([nH]c2cc1S(=O)(=O)Nc1ccc(F)cc1)CC(C)(C)CC3=O	x	2.6
Cc1sc2ncn(CC(=O)N3CCCCCC3)c(=O)c2c1S(=O)(=O)N1CCN(C)CC1	19*	x
SMILES	CDC25B CDK2 inh	HIV TAR-Tat
CC1CCN(C(=O)CCc2nc3sc4c(c3c(=O)[nH]2)CCCC4)CC1	x	0.18
O=C(Nc1ccc(-c2cn3cccnc3n2)cc1)c1ccc(F)c(F)c1	-0.47	x
CC1(C)OC(=O)C(=Cc2ccc(OCc3ccc(F)cc3)c([N+](=O)[O-])c2)C(=O)O1	-1.6	x
COc1ccccc1Nc1nc(-c2cc3c(ccc4ccccc43)oc2=O)cs1	-1	x
O=C(Nc1ccc2snnc2c1)NC1CC1	11*	1.6
COc1ccc(-c2cc(C(=O)OC(C)C)c3cc(Br)ccc3n2)cc1	15*	x
CC(C)C(NS(=O)(=O)c1cccs1)C(=O)NCCN(C)C1CCCCC1 (stereo not given)	x	0.66
COc1ccc(Nc2cc(C)nc3nc(-c4ccco4)nn23)c(OC)c1	x	-0.14
CN1CSC2=C(C#N)C(c3cccc(OCc4ccccc4)c3)CC(=O)N2C1 (stereo not given)	3.4*	-1.9
Cc1ccc(C)n1-c1ccc(Cl)c(C(=O)O)c1	0	16*
COc1ccc2c(c1OC)C(=O)O[C@@H]2[C@H]1c2c(cc3c(c2OC)OCO3)CCN1C	-1.4	4.3
NC(=O)CSc1nc2nccnc2c(=O)n1CCc1c[nH]c2ccccc12	-0.62	0.32
Clc1ccc2nc(N3CCN(c4ccccn4)CC3)c3nncn3c2c1	-1.7	-2.1
O=c1cc(-c2ccccc2)[nH]c(=S)[nH]1	-1.1	x
COC(=O)c1sc2ccc(N)cc2c1OCC(C)C	3	-2.2
O=C1C2=C(NC3=C(C(=O)c4ccccc43)C23C(=O)Nc2ccccc23)c2ccccc21	12*	x
COc1ccc(CC(=O)NN)cc1OC	-1.6	x
O=C(O)C1=CC(=C(c2ccc(O)c(C(=O)O)c2)c2ccc(O)c(C(=O)O)c2)C=CC1=O	11*	x
CC1CCC(NC(=O)C2(C)Cn3c(cc4occc43)C(=O)N2Cc2ccco2)CC1 (stereo not given)	x	19*
Cc1ccccc1C1CC(c2ccc(NS(C)(=O)=O)cc2)=NN1C(=O)C(C)C (stereo not given)	-1	x
Cc1nn(-c2nc3ccccc3o2)c2c1C(c1ccc(F)cc1)CC(=O)N2 (stereo not given)	x	1.2
Cc1ccc(C)c(NC(=O)N2CCn3c(C)ccc3C2C(C)C)c1 (stereo not given)	x	1.2
ON=C(c1nc2ccccc2[nH]1)c1nc2ccccc2[nH]1	2.4	x
Cc1sc2ncn(CC(=O)N3CCN(C)CC3)c(=O)c2c1S(=O)(=O)N1CCCCC1	-0.41	x
S=C(Nc1ccc2nc3c4ccccc4c4ccccc4c3nc2c1)NC1CC1	7.1*	x
SMILES	CDC25B CDK2 inh	HIV TAR-Tat
COC(=O)c1nnn(-c2cc(C)cc(C)c2)c1C(=O)OC	-1.2	-0.06
CCOC(=O)C1CCN(c2cc(NCCCC(=O)O)c3c4c(onc24)-c2ccccc2C3=O)CC1	14*	24*
O=C(CCCn1c(=O)c2cccn2c2cccnc21)Nc1cc(F)ccc1F	x	1.7
Cc1ccc(CNC(=O)Cn2nc(C)n3c(cc4occc43)c2=O)cc1	0.57	2.1
CCOC(=O)C1CCN(C(=O)c2cc(S(=O)(=O)N3CCOCC3)cn2C)CC1	x	1.6
O=C(CSCC(=O)Nc1cccc(C(F)(F)F)c1)Nc1ccccc1	-1.5	x
O=C(Nc1nnc(Cc2ccccc2)s1)C(=O)c1c[nH]c2ccccc12	-1.8	2.1
Cc1cc2c3c([nH]c2cc1S(=O)(=O)Nc1cccnc1)CCCC3=O	x	7.6*
Cc1ccc(Cl)c2c1NC(=O)C2(O)CC(=O)c1ccccc1 (stereo not given)	17*	0.17
C=CCNC(=O)Nc1ccc2nc(-c3ccccc3)c(-c3ccccc3)nc2c1	-0.53	x
Cc1oc(-c2ccccc2Cl)nc1Cn1c(C)nc2onc(C)c2c1=O	x	0.7
CC1CCC(NC(=O)C2(C)Cn3c(cc4occc43)C(=O)N2Cc2cccs2)CC1 (stereo not given)	x	10*
CCCSc1nc2c(c(=O)[nH]1)C(c1ccc(O)c(O)c1)CC(=O)N2 (stereo not given)	7.8*	8.5*
COC(=O)CC(=O)Nc1cc2c(cc1N1CCOCC1)n(C)c(=O)n2C	0.75	2.1
Cn1c(SCc2ccc(F)cc2)nc(=O)c2c1NC(=O)CC2c1cccc(O)c1 (stereo not given)	-1.2	-0.43
Cc1nc(-c2ccccc2)sc1-c1ccc(SCC(N)=O)nn1	x	0.56
O=C(c1nn2c(c1Cl)NC(c1ccco1)CC2C(F)(F)F)N1CCN(c2ccccc2)CC1 (stereo not given)	1.9	-0.73
N#CC1=C2SCN(c3ccccc3F)CN2C(=O)CC1c1cccc(F)c1 (stereo not given)	6.6*	0.19
O=C(NC1CCS(=O)(=O)C1)C1=Cc2ccccc2OC1 (stereo not given)	x	-0.23
COC(=O)C1Cc2cc(OC)c(OC)cc2C(Cc2ccc(OC)c(OC)c2)=N1 (stereo not given)	8.9*	-0.5
O=c1ccc(-c2ccc(S(=O)(=O)Nc3ccc(Cl)cc3F)o2)n[nH]1	x	2.1
COc1cc(OC)cc(C(=O)Nc2nc3c(s2)Cc2cc(OC)ccc2-3)c1	-0.69	-0.26
